# Measurements reported in the supplement of paper PMC9694430.
# Tests used:
# Assay in all cases: thermal shift delta Tm vs DMSO control; higher = stronger stabilization (binding)
# Settings in all cases: 12.5 µM; protein concentration 2 µM
# LOC_OS01G57100-cb003 = tested on: LOC_OS01G57100-cb003
# Method in brief: (§1)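 Rice kinase domain constructs, made in E. coli and purified, were placed in 96-well plates at 2 μM in 19.5 μl of 100 mM potassium phosphate pH 7.5, 150 mM NaCl, 10% glycerol and 5 × SYPRO Orange, with compound in DMSO. A temperature ramp from 25°C to 95°C at 0.05°C/s was used for differential scanning fluorimetry. The melting temperature shift is a triplicate mean compared with DMSO-only protein, derived from Boltzmann fits.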
# LOC_OS01G60330-cb001 = tested on: LOC_OS01G60330-cb001
# Method in brief: as §1
# LOC_OS01G60700-cb002 = tested on: LOC_OS01G60700-cb002
# Method in brief: as §1
# LOC_OS01G63280-cb003 = tested on: LOC_OS01G63280-cb003
# Method in brief: as §1
# LOC_OS01G67340-cb003 = tested on: LOC_OS01G67340-cb003
# Method in brief: as §1
# LOC_OS01G70970-cb002 = tested on: LOC_OS01G70970-cb002
# Method in brief: as §1
# LOC_OS02G07810-cb001 = tested on: LOC_OS02G07810-cb001
# Method in brief: as §1
# LOC_OS02G08530-cb003 = tested on: LOC_OS02G08530-cb003
# Method in brief: as §1
# LOC_OS02G14120-cb001 = tested on: LOC_OS02G14120-cb001
# Method in brief: as §1
# LOC_OS02G17970-cb001 = tested on: LOC_OS02G17970-cb001
# Method in brief: as §1
# LOC_OS02G45750-cb003 = tested on: LOC_OS02G45750-cb003
# Method in brief: as §1
# LOC_OS02G54510-cb004 = tested on: LOC_OS02G54510-cb004
# Method in brief: as §1
# LOC_OS03G04050-cb001 = tested on: LOC_OS03G04050-cb001
# Method in brief: as §1
# LOC_OS03G12390-cb001 = tested on: LOC_OS03G12390-cb001
# Method in brief: as §1
# LOC_OS03G27990-cb004 = tested on: LOC_OS03G27990-cb004
# Method in brief: as §1
# LOC_OS03G50450-cb001 = tested on: LOC_OS03G50450-cb001
# Method in brief: as §1
# LOC_OS03G50810-cb003 = tested on: LOC_OS03G50810-cb003
# Method in brief: as §1
# LOC_OS04G35114-cb001 = tested on: LOC_OS04G35114-cb001
# Method in brief: as §1
# LOC_OS04G38480-cb003 = tested on: T1, LOC_OS04G38480-cb003
# T1 sequence (whole entry): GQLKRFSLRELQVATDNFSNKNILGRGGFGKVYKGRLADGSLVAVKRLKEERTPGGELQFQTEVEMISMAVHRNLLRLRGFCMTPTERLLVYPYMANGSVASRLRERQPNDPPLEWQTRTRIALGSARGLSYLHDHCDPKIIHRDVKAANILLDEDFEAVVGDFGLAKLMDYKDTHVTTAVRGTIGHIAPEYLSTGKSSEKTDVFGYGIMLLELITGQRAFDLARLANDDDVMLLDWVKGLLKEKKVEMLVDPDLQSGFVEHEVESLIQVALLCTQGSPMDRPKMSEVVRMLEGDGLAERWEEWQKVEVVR
# Method in brief: as §1
# LOC_OS04G41100-cb001 = tested on: T2, LOC_OS04G41100-cb001
# T2 sequence (whole entry): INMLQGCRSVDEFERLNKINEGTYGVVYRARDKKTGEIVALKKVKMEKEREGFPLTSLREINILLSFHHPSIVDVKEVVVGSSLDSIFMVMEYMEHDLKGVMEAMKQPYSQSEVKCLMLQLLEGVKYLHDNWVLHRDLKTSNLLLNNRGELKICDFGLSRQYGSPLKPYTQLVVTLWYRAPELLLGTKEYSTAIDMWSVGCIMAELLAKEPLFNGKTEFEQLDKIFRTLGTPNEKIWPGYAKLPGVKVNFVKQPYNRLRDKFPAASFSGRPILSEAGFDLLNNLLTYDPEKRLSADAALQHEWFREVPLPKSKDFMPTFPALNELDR
# Method in brief: as §1
# 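Note: purified Escherichia coli-expressed rice kinase domain construct.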
SMILES,thermal shift delta Tm (LOC_OS01G57100-cb003),thermal shift delta Tm (LOC_OS01G60330-cb001),thermal shift delta Tm (LOC_OS01G60700-cb002),thermal shift delta Tm (LOC_OS01G63280-cb003),thermal shift delta Tm (LOC_OS01G67340-cb003),thermal shift delta Tm (LOC_OS01G70970-cb002),thermal shift delta Tm (LOC_OS02G07810-cb001),thermal shift delta Tm (LOC_OS02G08530-cb003),thermal shift delta Tm (LOC_OS02G14120-cb001),thermal shift delta Tm (LOC_OS02G17970-cb001),thermal shift delta Tm (LOC_OS02G45750-cb003),thermal shift delta Tm (LOC_OS02G54510-cb004),thermal shift delta Tm (LOC_OS03G04050-cb001),thermal shift delta Tm (LOC_OS03G12390-cb001),thermal shift delta Tm (LOC_OS03G27990-cb004),thermal shift delta Tm (LOC_OS03G50450-cb001),thermal shift delta Tm (LOC_OS03G50810-cb003),thermal shift delta Tm (LOC_OS04G35114-cb001),thermal shift delta Tm (LOC_OS04G38480-cb003),thermal shift delta Tm (LOC_OS04G41100-cb001)
Oc1ccc(-c2nc(-c3ccc(F)cc3)c(-c3ccncc3)[nH]2)cc1,1.5 °C,0.98 °C,2.02 °C,0.47 °C,-0.26 °C,0.63 °C,1.96 °C,1.58 °C,0.99 °C,1.05 °C,0.9 °C,1.58 °C,0.9 °C,0.88 °C,0.55 °C,0.44 °C,0.55 °C,2.01 °C,1.53 °C,1.35 °C
CCS(=O)(=O)N1CCN(c2ccc(Nc3ncc(C(N)=O)c(NC4CC4)n3)cc2)CC1,0.76 °C,9.63 °C,1.4 °C,1.68 °C,3.04 °C,7.22 °C,0.35 °C,3.19 °C,5.36 °C,1.18 °C,8.46 °C,4.48 °C,0.19 °C,6.9 °C,5.89 °C,5.37 °C,4.92 °C,6.29 °C,2.13 °C,2.54 °C
COc1ccc(-c2ccc3c(N4CCOC[C@@H]4C)nc(N4CCOC[C@@H]4C)nc3n2)cc1CO,0.87 °C,0.93 °C,0.64 °C,-0.13 °C,-0.69 °C,0.1 °C,0.28 °C,0.31 °C,-1.22 °C,-0.06 °C,0.67 °C,0.38 °C,0.33 °C,-0.12 °C,0.09 °C,0.41 °C,0.18 °C,0.4 °C,-0.21 °C,0.57 °C
COc1cc(N2CCC(N(C)C)CC2)ccc1Nc1ncc(Cl)c(Nc2ccccc2P(C)(C)=O)n1,4.55 °C,0.43 °C,0.89 °C,0.32 °C,1.45 °C,4.81 °C,0.65 °C,5.8 °C,10.2 °C,0.5 °C,2.58 °C,0.23 °C,0.53 °C,10.9 °C,2.49 °C,0.35 °C,5.58 °C,4.67 °C,3.65 °C,0.61 °C
CCn1c2ccccc2c2cc(Nc3ccnc(NCCCN4CCOCC4)n3)ccc21,0.92 °C,1.04 °C,0.87 °C,0.29 °C,0.51 °C,0.28 °C,0.54 °C,1.04 °C,-0.17 °C,0.22 °C,0.77 °C,0.13 °C,0.05 °C,-0.48 °C,0.11 °C,0.22 °C,0.04 °C,1.09 °C,1.71 °C,0.46 °C
CN1CCC(Nc2nc(Nc3ccc(Oc4ccccc4)cc3)c3c(=O)[nH]cc(Br)c3n2)CC1,1.9 °C,3.13 °C,1.69 °C,0.86 °C,1.7 °C,3.58 °C,0.79 °C,3.25 °C,3.98 °C,0.52 °C,6.91 °C,0.98 °C,0.8 °C,2.05 °C,1.75 °C,1.67 °C,2.6 °C,4.37 °C,2.13 °C,0.75 °C
Cc1ccc(CNc2ncnc3ccc(-c4ccc(CO)o4)cc23)o1,1.69 °C,0.84 °C,0.78 °C,0.26 °C,-0.04 °C,0.37 °C,0.27 °C,1.61 °C,3.01 °C,1.11 °C,1.72 °C,0.02 °C,0.46 °C,1.65 °C,0.24 °C,0.03 °C,-0.19 °C,4.83 °C,0.75 °C,1.05 °C
CO[C@H]1CC[C@H](N2C(=O)CNc3ncc(-c4ccc(C(C)(C)O)nc4)nc32)CC1,-0.57 °C,0.72 °C,0.21 °C,-0.43 °C,0.09 °C,-0.05 °C,-0.1 °C,0.65 °C,-1.04 °C,-0.48 °C,0.31 °C,-0.17 °C,0.09 °C,-0.22 °C,-0.29 °C,0.22 °C,0.18 °C,-0.71 °C,1.62 °C,0.08 °C
O=C1c2ccc(Nc3ccc(F)cc3F)cc2CCc2ccc(OC[C@H](O)CO)cc21 [Skepinone-L],1.15 °C,1.18 °C,0.79 °C,0.21 °C,0.84 °C,0.42 °C,-0.07 °C,0.85 °C,0.72 °C,0.17 °C,0.45 °C,-0.21 °C,-0.01 °C,-0.61 °C,0.11 °C,0.06 °C,-0.16 °C,1.82 °C,1.25 °C,0.53 °C
Cc1cc(F)c(Nc2ncnc3cc(OCc4ccccc4)ccc23)cc1O,1.8 °C,0.94 °C,2.58 °C,1.25 °C,0.41 °C,0.6 °C,1.36 °C,1.46 °C,0.86 °C,1.59 °C,0.78 °C,0.36 °C,0.9 °C,0.2 °C,0.83 °C,1.28 °C,0.71 °C,1.12 °C,1.35 °C,-0.11 °C
O=C(c1ccc(Nc2nccc(-c3cc4ccccc4s3)n2)cc1)N1CCC(N2CCCC2)CC1 [IKK-16 (IKK Inhibitor VII)],0.94 °C,12.6 °C,0.43 °C,2.16 °C,3.52 °C,2.66 °C,0 °C,2.32 °C,11.1 °C,0.35 °C,6.42 °C,1.74 °C,0.22 °C,2.55 °C,4.05 °C,1.23 °C,5.04 °C,5.32 °C,3.88 °C,4.91 °C
C=CC(=O)N1CCN(CCCn2c(=O)c(-c3c(Cl)c(OC)cc(OC)c3Cl)cc3cnc(NC)nc32)CC1,1.48 °C,-0.24 °C,0.2 °C,-0.06 °C,0.02 °C,0.17 °C,-0.82 °C,0.53 °C,0.67 °C,-0.31 °C,1.93 °C,0.21 °C,0.58 °C,-0.09 °C,0.48 °C,0.92 °C,0.26 °C,-0.04 °C,0.5 °C,0.38 °C
